Experimental data: PubChem BioAssay (NCATS)
“And” between values parts separate entries of the source, which are not always exact repeats. Equal entries are not always repeated. Records with an inconclusive call do not appear. The source made the active and inactive calls. The call rests on the fitted dose curve; in most records, active means well fitted curve in the direction sought with a large enough effect; inconclusive means small, poorly fitted or top-dose-only effect, or another doubt; inactive means no such curve, though single readings can be large; an effect the other way counts as inactive or inconclusive.

Tests used:
[1] = biological target: Cellular tumor antigen p53 (Homo sapiens) (UniProt P04637); assay: Primary qHTS for small molecule compounds that upregulate eGFP-tagged delta133p53alpha (in N-terminal) cells. (AID 2060322); settings: NCI-H358 eGFP-delta133p53alpha fluorescence, 24 h; activation: stronger effect = higher value; further: nearly all actives have a fitted effect of over 75% in size; further: potency means the concentration at half of the fitted maximal effect;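 on activation: series mostly up to about 56 µM; 0% = DMSO vehicle and 100% = reference activator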
Cellular tumor antigen p53 (Homo sapiens), sequence (P04637 whole entry, looked up): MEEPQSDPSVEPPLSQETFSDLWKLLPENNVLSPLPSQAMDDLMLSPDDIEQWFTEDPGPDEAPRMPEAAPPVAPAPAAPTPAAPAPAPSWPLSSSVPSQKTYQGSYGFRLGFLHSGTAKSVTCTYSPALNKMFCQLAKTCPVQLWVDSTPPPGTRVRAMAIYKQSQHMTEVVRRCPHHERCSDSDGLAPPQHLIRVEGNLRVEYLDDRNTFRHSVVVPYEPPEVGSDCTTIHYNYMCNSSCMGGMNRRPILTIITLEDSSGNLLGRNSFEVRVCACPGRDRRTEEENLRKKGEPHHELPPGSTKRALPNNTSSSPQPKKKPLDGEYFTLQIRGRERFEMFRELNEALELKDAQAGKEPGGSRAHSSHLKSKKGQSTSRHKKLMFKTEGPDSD
How it was run: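 NCI-H358 cells pre-induced 24 h with 10 ng/ml doxycycline to express N-terminal eGFP-delta133p53alpha, then dosed 24 h at 37C without doxycycline; fixed, Hoechst-stained, GFP intensity by laser scanning cytometry, normalized to DMSO (0%) and 57.5 uM 5-azacytidine (100%).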

[2] = biological target: Aldehyde dehydrogenase, mitochondrial (Homo sapiens) (UniProt P05091); assay: qHTS for Inhibitors of the Aldehyde Dehydrogenase Family (ALDH2) Primary screen (AID 2061308);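 further: plate controls were vehicle for no effect and reference inhibitor for full effect; nearly all actives have a fitted effect of over 55% in size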
[3] = biological target: Retinaldehyde dehydrogenase 3 (Homo sapiens) (UniProt P47895); assay: qHTS for Inhibitors of the Aldehyde Dehydrogenase Family (ALDH1A3) Primary screen (AID 2061315);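 further: plate controls were DMSO vehicle for no effect and reference inhibitor for full effect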
[4] = BET inhibitor-based combinations targeting novel dependencies in MECOM-rearranged (r) AML: SET-2 cell line (AID 2202231); settings: SET-2 AML cells viability, CellTiter-Glo luminescence, 48 h; viability: stronger effect = lower value, concentration not given here; further: nearly all actives have a fitted effect of over 35% in size; further: potency means the concentration at half of the fitted maximal effect;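 on viability: plate controls were DMSO treated cells for no effect and wells without cells for full effect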
How it was run: (§1)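 500 cells/well; 11-pt dose curve; 48 h, standard incubator; CellTiter-Glo luminescence after 15 min RT; DMSO/empty-well normalization; AUC plus Z-AUC (mean-centered within each line).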

[5] = BET inhibitor-based combinations targeting novel dependencies in MECOM-rearranged (r) AML: OCI-AML3 cell line (AID 2202232); settings: Potency: OCI-AML3 viability; further: potency means the concentration at half of the fitted maximal effect; nearly all actives have a fitted effect of over 35% in size
How it was run: as §1

[6] = BET inhibitor-based combinations targeting novel dependencies in MECOM-rearranged (r) AML: MV-4-11 cell line (AID 2202233); further: potency means the concentration at half of the fitted maximal effect; nearly all actives have a fitted effect of over 45% in size
How it was run: (§2)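 Cells were plated at 500 per well and exposed to each drug across an 11-point dose range for 48 hr at standard incubator conditions. Viability was read by CellTiter-Glo luminescence, and activity was expressed as AUC and per-cell-line Z-transformed AUC.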

[7] = BET inhibitor-based combinations targeting novel dependencies in MECOM-rearranged (r) AML: HNT-34 cell line (AID 2202234); further: potency means the concentration at half of the fitted maximal effect; nearly all actives have a fitted effect of over 35% in size
How it was run: as §2

[8] = BET inhibitor-based combinations targeting novel dependencies in MECOM-rearranged (r) AML: UCSD-AML1 cell line (AID 2202235); further: potency means the concentration at half of the fitted maximal effect; nearly all actives have a fitted effect of over 40% in size
How it was run: as §2

[9] = BET inhibitor-based combinations targeting novel dependencies in MECOM-rearranged (r) AML: AML-191 cell line (AID 2202236; further: potency means the concentration at half of the fitted maximal effect; nearly all actives have a fitted effect of over 35% in size)
How it was run: as §1

CC1(C)CC2C(C1)C(C)(O)C13CC1(COC3=O)C2O (centres undefined)
inactive: activation [1] 8.93% | Potency [2] | Potency [3]

C=C[C@@](C)(O)CC/C=C(\C)C(=O)O[C@@H]1[C@@H]2O[C@]2(C)[C@H]2[C@H](O[C@@H]3O[C@H](CO)[C@@H](O)[C@H](O)[C@H]3O)OC=C[C@@]12O
inactive: activation [1] -3.57% | Potency [2] | Potency [3]

Cc1ccc(-c2ccc3ncc4c(c3n2)n(C2CCN(C(=O)[C@H](C)O)CC2)c(=O)n4C)cn1
inactive: Potency [2] | Potency [3]
active: Potency [1] 12000 nM | Potency [4] 166 nM | Potency [5] 296 nM | Potency [6] 209 nM | Potency [7] 263 nM | Potency [8] 93.4 nM | Potency [9] 166 nM

Cn1cnc2c(F)c(Nc3ccc(Br)cc3Cl)c(C(=O)NOCCO)cc21
inactive: activation [1] 24.1% | Potency [2] | Potency [3] | viability [4] 95.4%
active: Potency [5] 29.5 nM

Cc1nc(NC(=O)N2CCCC2C(N)=O)sc1-c1ccnc(C(C)(C)C(F)(F)F)c1 (centres undefined)
active: Potency [4] 20900 nM | Potency [5] 2630 nM | Potency [6] 16600 nM
inactive: activation [1] -0.893% | Potency [2] | Potency [3]

CC1(C)CC(=O)c2c(C(F)(F)F)nn(-c3ccc(C(N)=O)c(NC4CCC(O)CC4)c3)c2C1 (centres undefined)
inactive: activation [1] 11.9% and -1.67% | Potency [2] | Potency [3]
active: Potency [4] 148 nM | Potency [5] 74.2 nM | Potency [6] 37.2 nM | Potency [7] 93.4 nM | Potency [8] 105 nM
